Results reported in article PMC7862700, “An all-to-all approach to the identification of sequence-specific readers for epigenetic DNA modifications on cytosine”.

Key:
Test in all cases: DAPPL (digital affinity profiling via proximity ligation, sequencing); 10 mM Tris-HCl pH 7.5, 50 mM NaCl, 1 mM DTT, 4% glycerol, room temperature, 30 min; GST-TFs on glutathione beads, 16-mer random dsDNA library, 0.1% formaldehyde crosslink after washing; high values mean tight binding
FLI1 = target: T1, FLI1 (Homo sapiens, UniProt Q01543 1-452); conditions: protein: recombinant; tags: N-terminal GST; dsDNA, one strand shown
T1 sequence: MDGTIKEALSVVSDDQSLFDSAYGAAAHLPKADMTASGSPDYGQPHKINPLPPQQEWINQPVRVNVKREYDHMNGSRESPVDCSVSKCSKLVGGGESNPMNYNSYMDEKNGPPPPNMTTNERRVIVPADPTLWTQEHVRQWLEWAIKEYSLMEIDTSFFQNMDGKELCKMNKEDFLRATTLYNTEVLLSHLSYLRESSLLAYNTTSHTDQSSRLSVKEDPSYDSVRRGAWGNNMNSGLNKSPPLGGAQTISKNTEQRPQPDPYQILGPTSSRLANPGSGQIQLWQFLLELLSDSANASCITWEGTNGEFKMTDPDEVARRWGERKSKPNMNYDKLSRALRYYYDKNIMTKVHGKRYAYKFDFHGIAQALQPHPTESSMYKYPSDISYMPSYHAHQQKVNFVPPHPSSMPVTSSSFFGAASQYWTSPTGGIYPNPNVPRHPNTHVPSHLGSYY
How it was run: (§1)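 Human transcription factors carrying a GST fusion were produced in yeast, bound to glutathione beads, tagged with DNA barcodes and pooled together with a tag-only sample. Each pool was held with 200 nmole of a random double-stranded 16-mer DNA library in Tris/NaCl/DTT/glycerol buffer for 30 min at room temperature, then washed, crosslinked in 0.1% formaldehyde, proximity-ligated with BsaI/T4 ligase (1 h, 37 °C), PCR-amplified and sequenced on an Illumina NextSeq500. Binding signal is the read frequency of each hexamer for a given factor divided by its frequency in the tag-only sample.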

ELK1 = target: T2, ELK1 (Homo sapiens, UniProt P19419 1-428); conditions: protein: recombinant; tags: N-terminal GST; dsDNA, one strand shown
T2 sequence: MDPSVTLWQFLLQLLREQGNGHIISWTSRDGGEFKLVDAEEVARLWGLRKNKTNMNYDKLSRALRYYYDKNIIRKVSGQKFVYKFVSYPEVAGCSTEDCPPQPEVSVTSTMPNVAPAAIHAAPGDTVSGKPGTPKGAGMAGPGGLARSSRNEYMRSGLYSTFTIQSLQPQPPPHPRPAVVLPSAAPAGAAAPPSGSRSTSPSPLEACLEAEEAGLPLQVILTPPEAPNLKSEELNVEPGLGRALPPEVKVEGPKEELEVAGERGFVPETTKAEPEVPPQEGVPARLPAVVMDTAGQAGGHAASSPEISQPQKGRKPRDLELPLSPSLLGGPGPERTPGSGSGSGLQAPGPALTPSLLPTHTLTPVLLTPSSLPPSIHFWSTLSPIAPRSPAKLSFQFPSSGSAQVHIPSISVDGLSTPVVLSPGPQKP
How it was run: as §1

GABPA = target: T3, GABPA (Homo sapiens, UniProt Q06546 1-454); conditions: protein: recombinant; tags: N-terminal GST; dsDNA, one strand shown
T3 sequence: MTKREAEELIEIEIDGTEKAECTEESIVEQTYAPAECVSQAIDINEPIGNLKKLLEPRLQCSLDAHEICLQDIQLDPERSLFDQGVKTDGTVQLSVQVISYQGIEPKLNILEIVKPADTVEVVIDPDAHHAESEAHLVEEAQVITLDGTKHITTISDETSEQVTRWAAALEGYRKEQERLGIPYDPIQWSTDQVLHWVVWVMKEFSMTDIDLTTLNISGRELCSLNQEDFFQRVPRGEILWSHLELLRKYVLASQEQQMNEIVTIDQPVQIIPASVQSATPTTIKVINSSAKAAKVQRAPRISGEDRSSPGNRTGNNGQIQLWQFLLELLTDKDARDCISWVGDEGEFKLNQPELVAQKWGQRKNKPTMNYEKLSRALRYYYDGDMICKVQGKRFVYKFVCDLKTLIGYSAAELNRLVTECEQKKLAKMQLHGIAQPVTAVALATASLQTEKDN
How it was run: as §1

ERG = target: T4, ERG (Homo sapiens, UniProt P11308 1-479); conditions: protein: recombinant; tags: N-terminal GST; dsDNA, one strand shown
T4 sequence: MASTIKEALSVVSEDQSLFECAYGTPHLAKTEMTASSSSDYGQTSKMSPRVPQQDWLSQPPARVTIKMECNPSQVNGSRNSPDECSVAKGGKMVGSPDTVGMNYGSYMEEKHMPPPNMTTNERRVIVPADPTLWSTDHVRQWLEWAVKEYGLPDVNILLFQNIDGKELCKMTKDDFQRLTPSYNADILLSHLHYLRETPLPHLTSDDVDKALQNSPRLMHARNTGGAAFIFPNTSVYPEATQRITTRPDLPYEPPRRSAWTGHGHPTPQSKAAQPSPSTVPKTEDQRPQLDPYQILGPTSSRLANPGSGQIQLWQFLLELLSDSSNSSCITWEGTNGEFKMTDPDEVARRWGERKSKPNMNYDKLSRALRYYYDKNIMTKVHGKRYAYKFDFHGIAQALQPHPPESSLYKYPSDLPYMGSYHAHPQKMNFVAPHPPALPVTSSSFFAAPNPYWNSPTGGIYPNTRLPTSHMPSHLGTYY
How it was run: as §1

ELF1 = ELF1 (Homo sapiens, UniProt P32519 1-619); conditions: protein: recombinant; tags: N-terminal GST; dsDNA, one strand shown
ELF1, sequence (P32519 whole entry): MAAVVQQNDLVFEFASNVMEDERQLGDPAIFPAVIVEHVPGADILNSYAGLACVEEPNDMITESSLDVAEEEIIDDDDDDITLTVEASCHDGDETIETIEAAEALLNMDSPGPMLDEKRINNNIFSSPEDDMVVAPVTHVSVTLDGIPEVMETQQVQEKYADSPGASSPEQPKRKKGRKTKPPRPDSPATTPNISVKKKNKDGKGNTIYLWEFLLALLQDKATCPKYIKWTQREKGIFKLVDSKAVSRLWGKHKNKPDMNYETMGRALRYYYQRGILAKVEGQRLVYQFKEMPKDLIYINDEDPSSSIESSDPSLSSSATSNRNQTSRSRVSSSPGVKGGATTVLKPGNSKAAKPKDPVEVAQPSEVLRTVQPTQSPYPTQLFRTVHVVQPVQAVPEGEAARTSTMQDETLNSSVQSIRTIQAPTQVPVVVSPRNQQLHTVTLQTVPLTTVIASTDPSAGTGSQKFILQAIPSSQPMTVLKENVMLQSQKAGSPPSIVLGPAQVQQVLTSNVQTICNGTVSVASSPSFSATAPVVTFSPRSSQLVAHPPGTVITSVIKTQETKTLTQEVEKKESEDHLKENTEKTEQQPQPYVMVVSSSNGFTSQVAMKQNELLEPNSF
How it was run: as §1

EHF = target: T5, EHF (Homo sapiens, UniProt Q9NZC4 1-300); conditions: protein: recombinant; tags: N-terminal GST; dsDNA, one strand shown
T5 sequence: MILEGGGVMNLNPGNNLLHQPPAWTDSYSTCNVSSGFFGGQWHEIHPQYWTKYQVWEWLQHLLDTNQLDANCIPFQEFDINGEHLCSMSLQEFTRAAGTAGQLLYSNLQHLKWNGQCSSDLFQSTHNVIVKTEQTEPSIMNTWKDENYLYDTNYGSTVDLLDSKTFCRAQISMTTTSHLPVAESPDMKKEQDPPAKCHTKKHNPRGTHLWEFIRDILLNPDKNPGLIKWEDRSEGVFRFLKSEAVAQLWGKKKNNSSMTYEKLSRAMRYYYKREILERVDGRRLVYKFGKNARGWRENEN
How it was run: as §1

SPI1 = SPI1 (Homo sapiens, UniProt P17947 1-270); conditions: protein: recombinant; tags: N-terminal GST; dsDNA, one strand shown
How it was run: as §1

SPIB = SPIB (Homo sapiens, UniProt Q01892 1-262); conditions: protein: recombinant; tags: N-terminal GST; dsDNA, one strand shown
SPIB, sequence (Q01892 whole entry): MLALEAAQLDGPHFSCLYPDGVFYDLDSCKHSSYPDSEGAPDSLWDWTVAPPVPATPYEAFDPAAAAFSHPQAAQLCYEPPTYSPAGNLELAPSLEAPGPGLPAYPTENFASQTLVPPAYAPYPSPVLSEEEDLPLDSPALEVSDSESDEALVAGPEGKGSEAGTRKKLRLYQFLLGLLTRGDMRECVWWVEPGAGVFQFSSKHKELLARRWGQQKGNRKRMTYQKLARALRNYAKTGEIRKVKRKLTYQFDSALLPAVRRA
How it was run: as §1

ELK3 = target: T6, ELK3 (Homo sapiens, UniProt P41970 1-407); conditions: protein: recombinant; tags: N-terminal GST; dsDNA, one strand shown
T6 sequence: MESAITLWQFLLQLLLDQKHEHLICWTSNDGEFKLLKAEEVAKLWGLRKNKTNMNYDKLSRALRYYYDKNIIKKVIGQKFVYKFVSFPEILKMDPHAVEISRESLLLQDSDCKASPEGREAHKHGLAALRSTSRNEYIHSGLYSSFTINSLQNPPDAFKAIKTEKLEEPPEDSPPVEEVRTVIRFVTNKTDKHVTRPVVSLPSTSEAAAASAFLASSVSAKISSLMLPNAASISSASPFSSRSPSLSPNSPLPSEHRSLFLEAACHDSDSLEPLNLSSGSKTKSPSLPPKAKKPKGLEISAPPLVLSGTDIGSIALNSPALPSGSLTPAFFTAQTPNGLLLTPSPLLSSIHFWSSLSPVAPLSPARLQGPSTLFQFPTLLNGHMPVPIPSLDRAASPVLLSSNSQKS
How it was run: as §1

FEV = target: T7, FEV (Homo sapiens, UniProt Q99581 1-238); conditions: protein: recombinant; tags: N-terminal GST; dsDNA, one strand shown
T7 sequence: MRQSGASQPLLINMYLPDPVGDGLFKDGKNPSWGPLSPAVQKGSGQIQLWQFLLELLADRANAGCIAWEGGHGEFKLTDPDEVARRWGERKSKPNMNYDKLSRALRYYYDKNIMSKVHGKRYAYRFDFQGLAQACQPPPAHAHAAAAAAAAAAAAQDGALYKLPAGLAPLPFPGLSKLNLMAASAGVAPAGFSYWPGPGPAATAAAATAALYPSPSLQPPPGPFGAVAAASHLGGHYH
How it was run: as §1

ETV5 = ETV5 (Homo sapiens, UniProt P41161 1-510); conditions: protein: recombinant; tags: N-terminal GST; dsDNA, one strand shown
ETV5, sequence (P41161 whole entry): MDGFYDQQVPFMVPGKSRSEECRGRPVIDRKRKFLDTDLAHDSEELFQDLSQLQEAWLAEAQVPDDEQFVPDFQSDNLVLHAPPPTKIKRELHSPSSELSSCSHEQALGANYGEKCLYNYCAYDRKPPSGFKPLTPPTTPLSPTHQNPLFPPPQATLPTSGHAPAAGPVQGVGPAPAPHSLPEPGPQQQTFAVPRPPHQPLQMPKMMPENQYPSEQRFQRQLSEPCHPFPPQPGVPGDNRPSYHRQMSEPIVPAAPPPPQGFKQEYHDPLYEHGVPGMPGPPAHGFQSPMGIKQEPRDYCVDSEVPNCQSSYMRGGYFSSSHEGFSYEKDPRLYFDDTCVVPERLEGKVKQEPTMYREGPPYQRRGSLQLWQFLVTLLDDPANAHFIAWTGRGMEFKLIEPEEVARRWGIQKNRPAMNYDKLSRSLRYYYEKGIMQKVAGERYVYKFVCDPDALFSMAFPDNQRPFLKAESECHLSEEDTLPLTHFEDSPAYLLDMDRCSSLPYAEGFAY
How it was run: as §1

HSF1 = HSF1 (Homo sapiens, UniProt Q00613 1-529); conditions: protein: recombinant; tags: N-terminal GST; chain copies: 3; dsDNA, one strand shown
HSF1, sequence (Q00613 whole entry): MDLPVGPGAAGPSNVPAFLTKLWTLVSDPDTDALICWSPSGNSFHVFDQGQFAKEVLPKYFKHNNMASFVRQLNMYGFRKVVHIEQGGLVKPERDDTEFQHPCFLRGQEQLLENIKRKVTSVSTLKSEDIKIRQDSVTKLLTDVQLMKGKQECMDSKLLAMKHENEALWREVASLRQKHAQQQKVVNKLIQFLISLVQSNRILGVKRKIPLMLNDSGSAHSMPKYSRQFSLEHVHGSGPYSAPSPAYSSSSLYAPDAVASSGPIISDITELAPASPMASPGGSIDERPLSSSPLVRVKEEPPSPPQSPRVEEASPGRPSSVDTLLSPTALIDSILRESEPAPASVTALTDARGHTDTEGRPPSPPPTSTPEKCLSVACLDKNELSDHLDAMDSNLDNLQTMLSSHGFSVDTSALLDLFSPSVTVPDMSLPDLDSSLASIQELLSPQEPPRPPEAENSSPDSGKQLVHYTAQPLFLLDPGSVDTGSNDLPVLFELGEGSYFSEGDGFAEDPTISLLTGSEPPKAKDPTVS
How it was run: as §1

SPIC = target: T8, SPIC (Homo sapiens, UniProt Q8N5J4 1-248); conditions: protein: recombinant; tags: N-terminal GST; dsDNA, one strand shown
T8 sequence: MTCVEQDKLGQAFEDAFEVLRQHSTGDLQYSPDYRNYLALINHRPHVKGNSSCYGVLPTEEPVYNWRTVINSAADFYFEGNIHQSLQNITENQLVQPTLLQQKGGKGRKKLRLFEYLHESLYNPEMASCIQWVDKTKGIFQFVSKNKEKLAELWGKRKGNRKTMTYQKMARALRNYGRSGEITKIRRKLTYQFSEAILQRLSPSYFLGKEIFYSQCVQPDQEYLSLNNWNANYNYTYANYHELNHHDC
How it was run: as §1

ELF4 = ELF4 (Homo sapiens, UniProt Q99607 1-663); conditions: protein: recombinant; tags: N-terminal GST; dsDNA, one strand shown
ELF4, sequence (Q99607 whole entry): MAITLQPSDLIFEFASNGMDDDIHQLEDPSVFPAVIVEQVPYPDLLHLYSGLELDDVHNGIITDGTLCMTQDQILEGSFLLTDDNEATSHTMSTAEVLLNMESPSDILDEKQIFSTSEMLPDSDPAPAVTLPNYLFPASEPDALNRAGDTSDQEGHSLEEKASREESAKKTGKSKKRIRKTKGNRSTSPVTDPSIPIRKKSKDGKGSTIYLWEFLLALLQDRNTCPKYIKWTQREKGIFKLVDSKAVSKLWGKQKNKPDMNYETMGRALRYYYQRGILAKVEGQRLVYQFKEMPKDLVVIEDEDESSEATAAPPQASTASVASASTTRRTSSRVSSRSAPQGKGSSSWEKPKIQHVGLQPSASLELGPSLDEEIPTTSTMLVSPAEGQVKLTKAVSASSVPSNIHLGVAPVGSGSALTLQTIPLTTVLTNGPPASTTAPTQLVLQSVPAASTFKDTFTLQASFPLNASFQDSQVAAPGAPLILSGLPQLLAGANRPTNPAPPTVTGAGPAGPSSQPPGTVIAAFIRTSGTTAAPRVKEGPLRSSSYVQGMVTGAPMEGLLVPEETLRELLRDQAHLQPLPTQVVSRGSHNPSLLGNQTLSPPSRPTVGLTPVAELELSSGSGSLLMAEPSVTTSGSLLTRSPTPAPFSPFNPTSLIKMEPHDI
How it was run: as §1

ELK4 = target: T9, ELK4 (Homo sapiens, UniProt P28324-2 1-405); conditions: protein: recombinant; tags: N-terminal GST; dsDNA, one strand shown
T9 sequence: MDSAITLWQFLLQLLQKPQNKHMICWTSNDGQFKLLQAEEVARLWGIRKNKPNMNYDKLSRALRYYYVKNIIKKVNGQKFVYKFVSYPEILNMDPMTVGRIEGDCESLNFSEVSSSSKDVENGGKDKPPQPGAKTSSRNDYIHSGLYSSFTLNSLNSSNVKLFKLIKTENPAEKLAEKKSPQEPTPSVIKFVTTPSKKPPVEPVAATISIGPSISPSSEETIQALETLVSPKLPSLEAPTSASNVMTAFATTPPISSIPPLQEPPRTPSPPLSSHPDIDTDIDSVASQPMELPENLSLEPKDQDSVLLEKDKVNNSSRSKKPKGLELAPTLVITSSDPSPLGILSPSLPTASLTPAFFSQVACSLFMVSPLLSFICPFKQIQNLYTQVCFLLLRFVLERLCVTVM
How it was run: as §1

ETV2 = target: T10, ETV2 (Homo sapiens, UniProt O00321 1-342); conditions: protein: recombinant; tags: N-terminal GST; dsDNA, one strand shown
T10 sequence: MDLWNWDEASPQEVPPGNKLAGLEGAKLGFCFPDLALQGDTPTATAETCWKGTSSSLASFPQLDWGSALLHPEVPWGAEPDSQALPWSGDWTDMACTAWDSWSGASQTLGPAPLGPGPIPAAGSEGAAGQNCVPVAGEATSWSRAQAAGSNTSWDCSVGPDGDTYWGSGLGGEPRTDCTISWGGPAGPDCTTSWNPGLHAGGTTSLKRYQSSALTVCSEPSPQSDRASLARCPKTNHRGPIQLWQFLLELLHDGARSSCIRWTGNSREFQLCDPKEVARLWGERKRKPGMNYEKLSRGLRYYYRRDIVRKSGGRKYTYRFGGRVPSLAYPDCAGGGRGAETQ
How it was run: as §1

ELF3 = target: T11, ELF3 (Homo sapiens, UniProt P78545 1-371); conditions: protein: recombinant; tags: N-terminal GST; dsDNA, one strand shown
T11 sequence: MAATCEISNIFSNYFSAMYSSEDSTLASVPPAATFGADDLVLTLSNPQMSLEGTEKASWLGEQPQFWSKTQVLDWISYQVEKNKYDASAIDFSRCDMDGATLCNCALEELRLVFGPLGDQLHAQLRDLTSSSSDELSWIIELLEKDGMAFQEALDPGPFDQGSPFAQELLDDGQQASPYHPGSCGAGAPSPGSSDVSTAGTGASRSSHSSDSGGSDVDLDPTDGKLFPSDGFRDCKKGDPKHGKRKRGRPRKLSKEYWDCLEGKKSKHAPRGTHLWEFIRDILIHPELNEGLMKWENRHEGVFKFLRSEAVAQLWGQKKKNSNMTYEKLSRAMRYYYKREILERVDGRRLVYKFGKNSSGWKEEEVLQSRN
How it was run: as §1

CRX = CRX (Homo sapiens, UniProt O43186 1-299); conditions: protein: recombinant; tags: N-terminal GST; dsDNA, one strand shown
CRX, sequence (O43186 whole entry): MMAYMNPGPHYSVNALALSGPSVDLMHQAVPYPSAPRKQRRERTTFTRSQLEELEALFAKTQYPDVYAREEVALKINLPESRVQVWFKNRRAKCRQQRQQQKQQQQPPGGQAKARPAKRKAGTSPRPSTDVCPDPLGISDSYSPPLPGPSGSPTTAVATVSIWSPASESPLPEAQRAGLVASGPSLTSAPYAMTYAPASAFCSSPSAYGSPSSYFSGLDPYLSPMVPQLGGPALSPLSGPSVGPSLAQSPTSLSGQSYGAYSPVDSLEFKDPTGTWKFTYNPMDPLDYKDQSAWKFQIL
How it was run: as §1

ETV1 = ETV1 (Homo sapiens, UniProt P50549 1-477); conditions: protein: recombinant; tags: N-terminal GST; dsDNA, one strand shown
ETV1, sequence (P50549 whole entry): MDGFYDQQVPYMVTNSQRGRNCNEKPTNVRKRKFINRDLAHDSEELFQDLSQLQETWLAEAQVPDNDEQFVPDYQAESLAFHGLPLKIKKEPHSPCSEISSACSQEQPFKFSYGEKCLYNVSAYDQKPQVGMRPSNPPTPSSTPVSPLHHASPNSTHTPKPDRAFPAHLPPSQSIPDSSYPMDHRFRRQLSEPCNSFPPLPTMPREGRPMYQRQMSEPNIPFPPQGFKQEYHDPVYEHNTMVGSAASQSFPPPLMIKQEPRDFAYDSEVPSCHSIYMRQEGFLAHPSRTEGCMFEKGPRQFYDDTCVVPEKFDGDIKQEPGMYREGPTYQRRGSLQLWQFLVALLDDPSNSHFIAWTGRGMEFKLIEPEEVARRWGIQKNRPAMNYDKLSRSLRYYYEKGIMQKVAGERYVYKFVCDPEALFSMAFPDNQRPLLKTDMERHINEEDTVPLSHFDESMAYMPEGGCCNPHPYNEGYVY
How it was run: as §1

For TTTTGT, the binding signal (FLI1) was 1.35 fold enrichment (6-mer frequency, TF over GST control), the binding signal (ELK1) was 1.18 fold enrichment (6-mer frequency, TF over GST control) and the binding signal (GABPA) was 1.36 fold enrichment (6-mer frequency, TF over GST control). The binding signal (ERG) was 1.39 fold enrichment (6-mer frequency, TF over GST control), the binding signal (ELF1) was 1.33 fold enrichment (6-mer frequency, TF over GST control) and the binding signal (EHF) was 1.33 fold enrichment (6-mer frequency, TF over GST control). For the same sequence, the binding signal (SPI1) was 1.43 fold enrichment (6-mer frequency, TF over GST control), the binding signal (SPIB) was 1.37 fold enrichment (6-mer frequency, TF over GST control) and the binding signal (ELK3) was 1.27 fold enrichment (6-mer frequency, TF over GST control). For the same sequence, the binding signal (FEV) was 1.33 fold enrichment (6-mer frequency, TF over GST control), the binding signal (ETV5) was 1.31 fold enrichment (6-mer frequency, TF over GST control) and the binding signal (HSF1) was 1.27 fold enrichment (6-mer frequency, TF over GST control). The binding signal (SPIC) was 1.2 fold enrichment (6-mer frequency, TF over GST control), the binding signal (ELF4) was 1.41 fold enrichment (6-mer frequency, TF over GST control) and the binding signal (ELK4) was 1.36 fold enrichment (6-mer frequency, TF over GST control). For the same sequence, the binding signal (ETV2) was 1.28 fold enrichment (6-mer frequency, TF over GST control), the binding signal (ELF3) was 1.43 fold enrichment (6-mer frequency, TF over GST control) and the binding signal (CRX) was 1.42 fold enrichment (6-mer frequency, TF over GST control). The binding signal (ETV1) was 1.32 fold enrichment (6-mer frequency, TF over GST control).
